# According to publication PMC11062922 (Nature Chemical Biology, 2023):
# Where two headings read alike, the source gives them in different places.
# What was measured:
# Design in all cases: species or system human, MV4-11 + K-562 + COLO205 + SK-N-BE2 + OVCAR-8
# [1] = system: ADRBK1; details: read-out: apparent Kd, n = 1
# [2] = system: AKT3; details: read-out: apparent Kd; compound concentrations: 100 nM and 1000 nM (sheet 'Samples'), CATDS: 1.9200970976664199E-2; n = 1
# [3] = system: CDC42BPA; details: read-out: apparent Kd; compound concentrations: 100 nM and 1000 nM (sheet 'Samples'), CATDS: 2.9889506530370698E-2; n = 1
# [4] = system: CDC42BPB; details: read-out: apparent Kd; compound concentrations: 100 nM and 1000 nM (sheet 'Samples'), CATDS: 7.2209321727509101E-2; n = 1
# [5] = system: CDC42BPG; details: read-out: apparent Kd; compound concentrations: 100 nM and 1000 nM (sheet 'Samples'), CATDS: 5.7260921277851103E-2; n = 1
# [6] = system: CDKL5; details: read-out: apparent Kd; compound concentrations: 100 nM and 1000 nM (sheet 'Samples'), CATDS: 3.0884187274208798E-2; n = 1
# [7] = system: CHEK1; details: read-out: apparent Kd; compound concentrations: 100 nM and 1000 nM (sheet 'Samples'), CATDS: 4.9980963828105997E-2; n = 1
# [8] = system: JAK2; details: read-out: apparent Kd; compound concentrations: 100 nM and 1000 nM (sheet 'Samples'), CATDS: 2.4440515668024899E-2; n = 1
# [9] = system: NUAK1; details: read-out: apparent Kd; compound concentrations: 100 nM and 1000 nM (sheet 'Samples'), CATDS: 4.1044446827870798E-2; n = 1
# [10] = system: NUAK2; details: read-out: apparent Kd; compound concentrations: 100 nM and 1000 nM (sheet 'Samples'), CATDS: 3.8421609760156301E-2; n = 1
# [11] = system: PKN1; details: read-out: apparent Kd; compound concentrations: 100 nM and 1000 nM (sheet 'Samples'), CATDS: 3.7942588141146198E-2; n = 1
# [12] = system: PKN2; details: read-out: apparent Kd; compound concentrations: 100 nM and 1000 nM (sheet 'Samples'), CATDS: 2.7249776498222002E-2; n = 1
# [13] = system: PKN3; details: read-out: apparent Kd; compound concentrations: 100 nM and 1000 nM (sheet 'Samples'), CATDS: 1.9288035237500001E-2; n = 1
# [14] = system: PRKAA1; details: read-out: apparent Kd; compound concentrations: 100 nM and 1000 nM (sheet 'Samples'), CATDS: 2.2574550296483802E-2; n = 1
# [15] = system: PRKAA2; details: read-out: apparent Kd; compound concentrations: 100 nM and 1000 nM (sheet 'Samples'), CATDS: 1.9838935716802002E-2; n = 1
# [16] = system: PRKACA; details: read-out: apparent Kd; compound concentrations: 100 nM and 1000 nM (sheet 'Samples'), CATDS: 9.6222688341774595E-2; n = 1
# [17] = system: PRKACB; details: read-out: apparent Kd; compound concentrations: 100 nM and 1000 nM (sheet 'Samples'), CATDS: 7.2959241198541205E-2; n = 1
# [18] = system: PRKAG1; details: read-out: apparent Kd; compound concentrations: 100 nM and 1000 nM (sheet 'Samples'), CATDS: 2.1564965270821398E-2; n = 1
# [19] = system: PRKAG2; details: read-out: apparent Kd; compound concentrations: 100 nM and 1000 nM (sheet 'Samples'), CATDS: 2.8394039575996899E-2; n = 1
# [20] = system: PRKCA; details: read-out: apparent Kd; compound concentrations: 100 nM and 1000 nM (sheet 'Samples'), CATDS: 4.1441031849898502E-2; n = 1
# [21] = system: PRKCB; details: read-out: apparent Kd; compound concentrations: 100 nM and 1000 nM (sheet 'Samples'), CATDS: 3.5643049371418899E-2; n = 1
# [22] = system: PRKCD; details: read-out: apparent Kd; compound concentrations: 100 nM and 1000 nM (sheet 'Samples'), CATDS: 5.5614379812914103E-2; n = 1
# [23] = system: PRKCQ; details: read-out: apparent Kd; compound concentrations: 100 nM and 1000 nM (sheet 'Samples'), CATDS: 6.3184001345655702E-2; n = 1
# [24] = system: PRKD2; details: read-out: apparent Kd; compound concentrations: 100 nM and 1000 nM (sheet 'Samples'), CATDS: 1.9916010120102301E-2; n = 1
# [25] = system: PRKG1; details: read-out: apparent Kd; compound concentrations: 100 nM and 1000 nM (sheet 'Samples'), CATDS: 8.1540237220624201E-2; n = 1
# [26] = system: PRKX; details: read-out: apparent Kd; compound concentrations: 100 nM and 1000 nM (sheet 'Samples'), CATDS: 3.8731961225305901E-2; n = 1
# [27] = system: ROCK1; details: read-out: apparent Kd; compound concentrations: 100 nM and 1000 nM (sheet 'Samples'), CATDS: 7.2769225266658799E-2; n = 1
# [28] = system: ROCK2; details: read-out: apparent Kd; compound concentrations: 100 nM and 1000 nM (sheet 'Samples'), CATDS: 5.7736516058252897E-2; n = 1
# [29] = system: RPS6KA5; details: read-out: apparent Kd; compound concentrations: 100 nM and 1000 nM (sheet 'Samples'), CATDS: 2.03243213098795E-2; n = 1
# [30] = system: RPS6KB1; details: read-out: apparent Kd; compound concentrations: 100 nM and 1000 nM (sheet 'Samples'), CATDS: 4.2911282581945501E-2; n = 1
# [31] = system: CAMK4; details: read-out: apparent Kd; compound concentrations:100 nM and 1000 nM (sheet 'Samples'); n = 1
# [32] = system: CDK6; details: read-out: apparent Kd; compound concentrations:100 nM and 1000 nM (sheet 'Samples'); n = 1
# [33] = system: FLT3; details: read-out: apparent Kd; compound concentrations:100 nM and 1000 nM (sheet 'Samples'); n = 1
# [34] = system: MAP2K1; details: read-out: apparent Kd; compound concentrations:100 nM and 1000 nM (sheet 'Samples'); n = 1
# [35] = system: NNT; details: read-out: apparent Kd; compound concentrations:100 nM and 1000 nM (sheet 'Samples'); n = 1
# [36] = system: NQO1; details: read-out: apparent Kd; compound concentrations:100 nM and 1000 nM (sheet 'Samples'); n = 1
compound,measurement,setting,value
COc1ccc(O)c(C(=O)c2ccc(C(=O)N[C@@H]3CCCNC[C@H]3NC(=O)c3ccncc3)cc2)c1F.Cl [RO4367842-001],potency estimated from few doses,"[1]; compound concentrations: 100 nM and 1000 nM (sheet 'Samples'), CATDS: 2.1593661333857501E-2",587 nM
same,potency estimated from few doses,[2],1460 nM
same,potency estimated from few doses,[3],129 nM
same,potency estimated from few doses,[4],17.2 nM
same,potency estimated from few doses,[5],25.7 nM
same,potency estimated from few doses,[6],115 nM
same,potency estimated from few doses,[7],33.5 nM
same,potency estimated from few doses,[8],294 nM
same,potency estimated from few doses,[9],51.7 nM
same,potency estimated from few doses,[10],60.9 nM
same,potency estimated from few doses,[11],62.9 nM
same,potency estimated from few doses,[12],182 nM
same,potency estimated from few doses,[13],1400 nM
same,potency estimated from few doses,[14],448 nM
same,potency estimated from few doses,[15],1090 nM
same,potency estimated from few doses,[16],11.1 nM
same,potency estimated from few doses,[17],17 nM
same,potency estimated from few doses,[18],592 nM
same,potency estimated from few doses,[19],155 nM
same,potency estimated from few doses,[20],50.5 nM
same,potency estimated from few doses,[21],74.4 nM
same,potency estimated from few doses,[22],27.2 nM
same,potency estimated from few doses,[23],21.6 nM
same,potency estimated from few doses,[24],1050 nM
same,potency estimated from few doses,[25],14.2 nM
same,potency estimated from few doses,[26],59.6 nM
same,potency estimated from few doses,[27],17 nM
same,potency estimated from few doses,[28],25.4 nM
same,potency estimated from few doses,[29],897 nM
same,potency estimated from few doses,[30],46.5 nM
NS(=O)(=O)c1ccc(N/N=C2\C(=O)Nc3ccc(Cl)cc32)cc1 [GW280670X],potency estimated from few doses,[1]; compound concentrations:100 nM and 1000 nM (sheet 'Samples'),1880 nM
same,potency estimated from few doses,[31],1330 nM
same,potency estimated from few doses,[32],2280 nM
same,potency estimated from few doses,[33],1090 nM
same,potency estimated from few doses,[34],2000 nM
same,potency estimated from few doses,[35],1290 nM
same,potency estimated from few doses,[36],1850 nM
